Among the data in PubChem BioAssay (NCI) are growth values, retold here.

Compounds without any hit were thinned out: in the full panel of roughly 83,000, 20% have a hit.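 Testing used 96-well plates and a 48-hour single-concentration exposure. Example: -40 means 40% of the starting cells died.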 Values without a mark were called inactive. Active and inactive are the calls of the source.

The subject of this test is A549/ATCC NSCLC. The test can be described thus: NCI-60 one-dose screen, 48 h (100 = growth as untreated, 0 = no growth, -100 = all killed). Particulars: 10 µM unless noted. As for the experimental part: Growth inhibition of the A549/ATCC human Non-Small Cell Lung tumor cell line is measured as a screen for anti-cancer activity. Cells are grown in 96 well plates and exposed to the test compound for 48 hours. Compounds are tested at a single concentration, which is 10^-5 M for most compounds. The reported endpoint is percent growth (GI% or GIPRCNT), where numbers from 0 - 100% represent growth inhibition, and numbers from -100% - 0 represent cell death. For example, a value of 40 represents 60% growth inhibition. A value of 0 means no net growth occurred over the course of the experiment. A value of -40 indicates 40% of cells at the beginning of the experiment died by the end of the experiment. A value of -100 means all cells are dead at the end of the experiment.
NCI-60 Human Tumor Cell Lines Screen was performed using the standard one-dose NCI protocol, which is described in more detail at https://dtp.cancer.gov/discovery_development/nci-60/default.htm.
Compounds with GIPRCNT values below 10 were considered active. Activity score was based on GIPRCNT using the following formula: […]
Score is 0 for GIPRCNT values of 100 or above, 50 for GIPRCNT values of 0, and 100 for GIPRCNT values of -100.
Take `Cc1nc(/N=C(N)/N=C(\N)c2cccc(Br)c2)sc1C`: the growth is 56.8%.

For `COc1ccc2c(c1)c(-c1nc(N)nnc1-c1c[nH]c3ccccc13)cn2C`, the growth is 48.4%.

Regarding `O=C(CSc1nc2ccccc2c(=O)n1-c1ccccc1)N/N=C/c1ccc(Oc2ccc(Br)cc2)cc1`, the growth is 42.2%.

For `Cc1ccc(S(=O)(=O)NCCCNc2nccc(-c3[nH]c(-c4ccccc4)nc3-c3ccc(F)c(O)c3)n2)cc1`, the growth is 80.4%.

Regarding `C#CCN(C)CCCOc1ccc(NC(=O)CCCCCCC(=O)NO)cc1Cl`, the growth was 20.5%.

Regarding `CCCNNC(=O)c1ccc(-c2ccc(NC(=O)CCCCCCC(=O)N[C@H](C(=O)N3C[C@H](O)C[C@H]3C(=O)N[C@@H](C)c3ccc(-c4scnc4C)cc3)C(C)(C)C)cc2)cc1`, the growth was 72.4%.

In the case of `O=C1c2ccccc2C23C(=C(c4cncnc4)c4ccccc42)CCCN13` (stereo not given), the growth is 98.9%.

In the case of `C#Cc1nc(/C=C\CCCCCCC(=O)NO)cs1`, the growth was 67.6%.

Regarding `O=C(Nc1cccc(C(F)(F)F)c1)N1CCN(c2cc(-c3cn(-c4ccccc4)nc3-c3cccc(O)c3)ccn2)CC1`, the growth was 44.8%.

As for `O=C(/C=C/c1cccc(F)c1)c1cccc(OCCCOc2cccc(C(=O)/C=C/c3cccc(F)c3)c2)c1`, the growth was 69.8%.

On to `Cc1ccc2c(n1)C(=O)C(Cl)=C(Nc1ccc(C(=O)OC(C)(C)C)cc1)C2=O`, for which the growth was 99.9% [9.25 µM].

Consider `Cc1[nH]c(C(=O)Nc2ccc(S(=O)(=O)N3CCCCC3)cc2OCCOCCOCCOCCOCCOCCOCCOCCOCCOc2cc(S(=O)(=O)N3CCCCC3)ccc2NC(=O)c2[nH]c(C)c3c2CCCCC3=O)c2c1C(=O)CCCC2`, for which the growth is 24.1%.

Consider `CCCC/C(=C\c1ccc(O)c(O)c1)C(=O)NC(Cc1ccccc1)C(=O)C(=O)NCCc1ccc(OC)cc1` (stereo not given), for which the growth is 103%.

As for `Brc1ccc2[nH]cc(-c3nn4cc(-c5nccs5)nc4s3)c2c1`, the growth was 4.76% (active).

Take `CNC(=O)c1cc(-c2ccc(NC(=S)Nc3cccc(C(F)(F)F)c3)cc2)nc2cccnc12`: the growth was 96.9%.

For `C/C(=N\NC(N)=S)c1nnn(-c2ccc([N+](=O)[O-])cc2)c1C`, the growth was 103%.

Regarding `Cc1ccc(NC2=C(Cl)C(=O)c3nc(C)ccc3C2=O)c(C)c1`, the growth was 46.5%.

In the case of `COc1ccccc1/C=C1\Oc2ccc(O)c(O)c2C1=O`, the growth was 101%.

With `O=C(CCCCCCNC(=O)c1csc(Br)n1)NO`, the growth was 34.8%.

As for `Clc1ccc2[nH]cc(-c3nn4cc(-c5ccncc5)nc4s3)c2c1`, the growth was 68.6%.

Turning to `CNC(=O)c1cc(Oc2ccc3c(c2)sc2nc(-c4ccc(N(C)C)cc4)cn23)ccn1`, the growth was 23.4%.

`O=C1/C(=C/c2cc(F)cc(F)c2)Cc2cc3c(cc21)OCO3`: the growth is 59.8%.

For `Cc1ccc(S(=O)(=O)NCCCNc2nc(Nc3ccc(N4CCN(C)CC4)cc3)nc3ccsc23)cc1`, the growth is 37.1%.

Take `COc1ccc(C2CC(c3cccc(OCCCCOc4cccc(C5=NN(C(C)=O)C(c6ccc(OC)cc6)C5)c4)c3)=NN2C(C)=O)cc1` (stereo not given): the growth was 68.2%.

Regarding `CCN(CC)c1ccc(/C=N/NC(=O)c2ccc(NS(C)(=O)=O)cc2)cc1`, the growth was 29.9%.

With `O=C(CCCCCCNC(=O)C(O)(O)C(F)(F)F)Nc1ccc(Br)cc1`, the growth was 7.9% (active).

`CC(=O)N1N=C(c2cc3ccccc3oc2=O)CC1c1cn(-c2ccccc2)nc1-c1ccc(C)cc1` (stereo not given): the growth was 97.3%.

Take `N#Cc1c(-c2cccs2)cc(-c2cnccn2)nc1SCC(=O)N/N=C/c1ccccc1`: the growth is 46.8%.

`CCCCSC1=C(Cl)CN(c2ccc(Cl)cc2)C1=O`: the growth is 102%.

Consider `OCC(Nc1ncnc2ccc(-c3cnc4cnccn34)cc12)c1ccccc1` (stereo not given), for which the growth was 74.2%.

With `C#CCN(C)CCCOc1ccc(NCc2ccc(C(=O)NO)cc2)cc1Cl`, the growth was 20%.

`COc1cc2oc(-c3cccc(NC(=O)[C@@H](N)C(C)C)c3)cc(=O)c2c(OC)c1OC`: the growth is 94.6%.

For the compound `O=[N+]([O-])c1ccc(NC(=S)NNC(=S)Nc2ccc(F)cc2)cc1`, the growth is 88.2%.

Turning to `CN1CCN(c2ccc(Nc3nc(NCCNS(=O)(=O)c4ccc5ccccc5c4)c4sccc4n3)cc2)CC1`, the growth is 84.3%.

For the compound `Brc1cc(-c2cc(-c3ccc4c(c3)OCCO4)[nH]n2)cs1`, the growth was 42.8%.

Regarding `CC1CC(=O)C2=C(C1)Nc1ccc(Br)cc1CC2c1c[nH]c2ccc(Br)cc12` (stereo not given), the growth is 42.3%.

On to `COc1ccccc1N1CCN(C2=C(Cl)C(=O)c3ncccc3C2=O)CC1`, for which the growth was 112%.

For the compound `CN1CCC[C@]2(C)[C@H]3CC[C@@H]4[C@@H]5[C@H]6OC[C@@]5(CCC6(C)C)CC[C@@]4(C)[C@]3(C)CC[C@H]2C1(C)C`, the growth was 71.7%.

For the compound `CC(C)(C)OC(=O)NCc1ccc(CNc2c([N+](=O)[O-])cnc3ccccc23)cc1`, the growth is 72.2%.

For `O=[N+]([O-])c1ccc(NC(=S)NNC(=S)Nc2ccc(Br)cc2)cc1`, the growth is 83.9%.
